We go through 8 compounds from PubChem BioAssay (Tox21).

Values without a mark were called inactive. Inconclusive results are not listed. Activity calls are given as the source filed them. Unless noted, calls come from the whole dose curve.

Experiment [1] is described as follows: Nuclear factor erythroid 2-related factor 2/antioxidant responsive element (Nrf2/ARE) small molecule agonists: qHTS cell viability counter screen in human keratinocytes (AID 1919968; active = well fitted curve in the direction sought with a large enough effect in the repeat runs; an effect the other way counts as inactive or inconclusive; note: nearly all actives have a fitted effect of over 55% in size; note: potency is the fitted concentration of half-maximal effect). The procedure, abridged: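 KeratinoSens cells (HaCaT keratinocytes stably carrying an ARE-luciferase reporter) were seeded at 1,500 cells/well and rested 5 h at 37 C/5% CO2. They were then exposed to compounds in DMSO for 23 h. Viability was read by CellTiter-Fluor fluorescence after 1 h.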
On the technique in general: qHTS replaces the single test concentration by a dilution series.

Experiment [2] deals with Gonadotropin-releasing hormone receptor (Homo sapiens) (UniProt P30968). In words: Human gonadotropin-releasing hormone receptor (GnRHR) small molecule agonists, calcium flux assay in GnRHR-HEK293 cells (AID 1920063). Note: nearly all actives have a fitted effect of over 35% in size. The procedure, abridged:
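HEK293 cells stably expressing human GnRHR were plated 18 h at 37 °C, loaded with calcium dye 1 h at 37 °C, then given compound in agonist mode; fluorescence (Ex/Em 480/540) read kinetically for 3 min at 1 s intervals.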
A general note: Calcium flux is commonly read through the fluorescence of an indicator in the cells.

The target in experiment [3] is KiSS-1 receptor (Homo sapiens) (UniProt Q969F8). In words: Human kisspeptin (KISS1R) small molecule agonists, calcium flux assay in KISS1R-HEK293 cells (AID 1920064; active = well fitted curve in the direction sought with a large enough effect in the repeat runs; an effect the other way counts as inactive or inconclusive). Put shortly:
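HEK293 cells stably expressing human KISS1R were plated 18 h at 37 °C, loaded with calcium dye for 1 h at 37 °C, then given compound by pin tool. Fluorescence (Ex/Em 480/540) was read kinetically for 3 min.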

Experiment [4] in a line: G protein-coupled receptor (GPCR) small molecule agonists, calcium flux assay: HEK293 wild type cell line counter screen (AID 1920065). The procedure, abridged: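 Cells were plated and cultured 18 h at 37 C/5% CO2, then loaded with calcium dye for 1 h at 37 C. Compounds in DMSO were pin-transferred in agonist mode, and fluorescence (Ex/Em 480/540) was read kinetically for 3 min at 1 s intervals.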

Experiment [5] can be described thus: p53 small molecule agonists, cell-based qHTS assay with human liver microsomes: qHTS cell viability counter screen (AID 1963579). Note: nearly all actives have a fitted effect of over 45% in size. Put shortly:
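Metabolic activation used human liver microsomes and NADPH, both 0.5 mg/mL final, over 16 hours at 37 C on p53RE-bla cells (4,000/well). Cytotoxicity measured by CellTiter-Glo luminescence, 30 min at room temperature.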

A short description of experiment [6]: p53 small molecule agonists, cell-based qHTS assay with rat liver microsomes: qHTS cell viability counter screen (AID 1963580). Note: nearly all actives have a fitted effect of over 45% in size. Put shortly:
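HCT-116 p53RE-bla, 4,000 cells/well, 5 h pre-incubation; cpd + rat liver microsomes 0.5 mg/mL + NADPH 0.5 mg/mL (final); 16 h, 37 C; CellTiter-Glo, 30 min RT; luminescence.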

Experiment [7] can be described thus: p53 small molecule agonists, cell-based qHTS assay: qHTS cell viability counter screen (AID 1963581). Note: nearly all actives have a fitted effect of over 45% in size. The procedure, abridged:
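p53RE-bla HCT-116 cells were exposed to compounds for 16 h at 37 C; after the beta-lactamase FRET read in the same wells, CellTiter-Glo was added and luminescence (intracellular ATP) read after 30 min at room temperature.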

Experiment [8] has as its target 5-hydroxytryptamine receptor 2A (Homo sapiens) (UniProt P28223). In words: 5-hydroxytryptamine receptor 2A (HTR2A) small molecule agonists, cell-based qHTS assay (AID 1963587). Note: nearly all actives have a fitted effect of over 30% in size. Put shortly:
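Kinetic calcium-flux fluorescence (2 min, 1 sec intervals) after compound addition in agonist mode. HTR2A-CHO cells were cultured 18 h, then dye-loaded 1 h at 37 C.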

For experiment [9], the target named is Muscarinic acetylcholine receptor M1 (Homo sapiens) (UniProt P11229). In words: Cholinergic receptor muscarinic 1 (CHRM1) small molecule antagonists, cell-based qHTS assay (AID 1963588). Note: nearly all actives have a fitted effect of over 40% in size. Put shortly: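 CHRM1-CHO calcium-flux assay, antagonist mode. Cells were seeded 18 h, dye-loaded 1 h at 37 C and given compound for 5 min at RT, then acetylcholine was added at 50nM. FDSS fluorescence was read 3 min; 15 concentrations, three runs.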

For experiment [10] the target is unchanged. In words: Cholinergic receptor muscarinic 1 (CHRM1) small molecule agonists, cell-based qHTS assay (AID 1963589). Note: nearly all actives have a fitted effect of over 35% in size. The procedure, abridged: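 CHO cells stably expressing human CHRM1, seeded 18 h at 37 C/5% CO2, dye-loaded 1 h at 37 C, then given compound in agonist mode; intracellular calcium fluorescence read kinetically at 1 s intervals. Fifteen concentrations, three independent runs.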

A short description of experiment [11]: cAMP Responsive Elements (CRE) small molecule agonists, cell-based qHTS assay (AID 1963590). Put shortly:
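CRE-bla HEK 293T cells in DMEM with 10% dialyzed FBS, NEAA, pyruvate and 25 mM HEPES were plated 18 h at 37 C/5% CO2, then exposed to compounds in DMSO for 3 h before LiveBLAzer B/G FRET substrate addition.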

A short description of experiment [12]: cAMP Responsive Elements (CRE) small molecule antagonists, cell-based qHTS assay (AID 1963591; active = well fitted inhibition curve with a large enough effect in the signal ratio in the repeat runs, not every such curve was filed as active; the % refers to the signal ratio). Put shortly: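 CRE-bla HEK293T cells were plated 18 h at 37 °C/5% CO2, pinned with compound in DMSO, then stimulated with NKH477 at 0.25 uM final for 3 h. LiveBLAzer B/G FRET substrate was added and plates incubated 2 h at room temperature.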
The target in experiment [13] is D(2) dopamine receptor (Homo sapiens) (UniProt P14416). In words: Dopamine D2 receptor (DRD2) small molecule agonists, cell-based qHTS assay (AID 1963594). Note: nearly all actives have a fitted effect of over 35% in size. Put shortly: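 cAMP accumulation in DRD2-HEK293 cells measured by HTRF after 1 h detection; compounds added 10 min before NKH477 (200nM […]) forskolin-analogue stimulation, 30 min at room temperature, with Ro20-1724 present at 0.1 mM final.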

For experiment [14] the target is unchanged. In words: Dopamine D2 receptor (DRD2) small molecule antagonists, cell-based qHTS assay (AID 1963595; active = well fitted inhibition curve with a large enough effect in the signal ratio in the repeat runs, with a control signal flat; the % refers to the signal ratio). The procedure, abridged:
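Stable D2 receptor HEK293 line, 24 h after seeding. Compound preincubated 10 min, then quinpirole (12 nM) with forskolin analogue NKH477 (200 nM), 30 min, room temperature. Detection by time-resolved FRET of cAMP.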

A short description of experiment [15]: p53 small molecule agonists, cell-based qHTS assay with human liver microsomes (AID 1963577).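 For activation: p53 response element beta-lactamase reporter cells with liver microsomes plus NADPH.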 Note: potency is the fitted concentration of half-maximal effect. The procedure, abridged:
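With metabolic activation: human liver microsomes (0.5 mg/mL final) plus NADPH (0.5 mg/mL final) added alongside compounds to p53RE-bla cells; 16 h 37 C exposure; beta-lactamase read by LiveBLAzer fluorescence.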

Experiment [16] is described as follows: p53 small molecule agonists, cell-based qHTS assay (AID 1963582; active = well fitted activation curve with a large enough effect in the signal ratio in the repeat runs, not every such curve was filed as active; the % refers to the signal ratio). The procedure, abridged:
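p53RE-bla beta-lactamase reporter cells rested 5 h at 37 C/5% CO2, then received compounds in DMSO by pin transfer and were incubated 16 h at 37 C. LiveBLAzer B/G FRET substrate was loaded for 2 h at room temperature before fluorescence reading.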

Experiment [17] concerns the target 5-hydroxytryptamine receptor 2A (Homo sapiens) (UniProt P28223). In words: 5-hydroxytryptamine receptor 2A (HTR2A) small molecule antagonists, cell-based qHTS assay (AID 1963586). Note: nearly all actives have a fitted effect of over 45% in size. Put shortly:
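Antagonist-mode intracellular calcium assay: DOI (4 nM) added after 5 min compound pre-incubation at room temperature to dye-loaded HTR2A-CHO cells. Fluorescence followed for 3 min, sampled every second.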

Experiment [18] has as its target Beta-2 adrenergic receptor (Homo sapiens) (UniProt P07550). In words: Adrenergic beta2 receptor (ADRB2) small molecule antagonists, cell-based qHTS assay (AID 1963592). Note: series mostly up to about 92 µM; nearly all actives have a fitted effect of over 50% in size. Put shortly:
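Cells (CHO, stable ADRB2 overexpression) incubated 18-20hr at 37C; compounds added from DMSO; agonist mix (1nM isoproterenol, 100uM IBMX, 25uM Ro-20-1724) added; 0.5hr RT; d2-cAMP and anti-cAMP-cryptate added; 1hr RT; 665/615 nm read.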

Experiment [19] can be described thus: p53 small molecule agonists, cell-based qHTS assay with rat liver microsomes (AID 1963578). Put shortly:
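Metabolic activation by rat liver microsomes and NADPH, each 0.5 mg/mL final, added right after compounds to p53RE-bla reporter cells (4,000/well, plated 5 h earlier). 16 h at 37 C, then LiveBLAzer substrate for 2 h at room temperature in the dark; fluorescence read-out.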
% is set by controls: 0 for no effect and ±100 for the full control effect.

Chain of KiSS-1 receptor (Homo sapiens) (Q969F8 whole entry, looked up): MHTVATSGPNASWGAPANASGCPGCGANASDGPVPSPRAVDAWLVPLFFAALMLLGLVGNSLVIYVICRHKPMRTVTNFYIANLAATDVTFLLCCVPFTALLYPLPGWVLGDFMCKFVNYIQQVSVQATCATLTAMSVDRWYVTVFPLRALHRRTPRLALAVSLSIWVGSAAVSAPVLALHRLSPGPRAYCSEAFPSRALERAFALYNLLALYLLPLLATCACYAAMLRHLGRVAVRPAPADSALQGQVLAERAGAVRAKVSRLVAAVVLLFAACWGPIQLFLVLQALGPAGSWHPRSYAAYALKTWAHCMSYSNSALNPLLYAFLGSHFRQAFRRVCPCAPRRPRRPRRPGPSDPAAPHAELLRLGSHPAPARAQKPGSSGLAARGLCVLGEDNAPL
Chain of Beta-2 adrenergic receptor (Homo sapiens) (P07550 whole entry, looked up): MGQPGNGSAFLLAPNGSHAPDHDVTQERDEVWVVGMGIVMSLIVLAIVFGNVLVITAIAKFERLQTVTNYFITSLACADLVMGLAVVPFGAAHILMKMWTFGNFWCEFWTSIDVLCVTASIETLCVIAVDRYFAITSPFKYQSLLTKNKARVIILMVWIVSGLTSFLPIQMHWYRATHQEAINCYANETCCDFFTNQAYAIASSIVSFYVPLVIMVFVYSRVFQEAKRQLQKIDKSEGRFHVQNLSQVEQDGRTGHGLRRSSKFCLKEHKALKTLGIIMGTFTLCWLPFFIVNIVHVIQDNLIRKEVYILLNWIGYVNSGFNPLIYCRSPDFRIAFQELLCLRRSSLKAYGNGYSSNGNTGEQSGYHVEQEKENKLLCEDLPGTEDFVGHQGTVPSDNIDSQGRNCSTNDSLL
Chain of D(2) dopamine receptor (Homo sapiens) (P14416 whole entry, looked up): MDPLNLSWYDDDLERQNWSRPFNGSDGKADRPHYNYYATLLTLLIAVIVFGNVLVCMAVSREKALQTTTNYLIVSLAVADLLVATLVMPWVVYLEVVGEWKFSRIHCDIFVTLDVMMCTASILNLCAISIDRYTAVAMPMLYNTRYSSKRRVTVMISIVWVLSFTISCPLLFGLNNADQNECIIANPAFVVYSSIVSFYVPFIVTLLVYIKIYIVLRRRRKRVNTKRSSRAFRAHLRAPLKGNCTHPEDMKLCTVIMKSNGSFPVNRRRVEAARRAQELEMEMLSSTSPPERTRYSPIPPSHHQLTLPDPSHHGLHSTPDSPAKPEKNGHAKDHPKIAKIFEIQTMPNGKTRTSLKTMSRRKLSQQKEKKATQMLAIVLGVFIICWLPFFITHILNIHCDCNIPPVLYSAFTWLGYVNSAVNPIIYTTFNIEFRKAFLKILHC
Chain of 5-hydroxytryptamine receptor 2A (Homo sapiens) (P28223 whole entry, looked up): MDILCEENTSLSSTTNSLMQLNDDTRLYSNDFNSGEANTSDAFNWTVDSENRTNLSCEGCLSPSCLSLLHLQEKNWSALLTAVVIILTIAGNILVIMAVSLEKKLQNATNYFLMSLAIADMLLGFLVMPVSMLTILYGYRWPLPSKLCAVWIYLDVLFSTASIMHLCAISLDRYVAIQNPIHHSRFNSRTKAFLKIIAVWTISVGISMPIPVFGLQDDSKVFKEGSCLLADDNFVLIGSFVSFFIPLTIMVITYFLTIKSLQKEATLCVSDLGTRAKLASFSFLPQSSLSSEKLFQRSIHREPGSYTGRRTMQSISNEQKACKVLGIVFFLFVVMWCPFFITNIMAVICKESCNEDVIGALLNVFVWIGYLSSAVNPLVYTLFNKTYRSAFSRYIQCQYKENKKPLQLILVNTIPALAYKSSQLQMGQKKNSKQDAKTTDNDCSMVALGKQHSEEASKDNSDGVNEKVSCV
Chain of Muscarinic acetylcholine receptor M1 (Homo sapiens) (P11229 whole entry, looked up): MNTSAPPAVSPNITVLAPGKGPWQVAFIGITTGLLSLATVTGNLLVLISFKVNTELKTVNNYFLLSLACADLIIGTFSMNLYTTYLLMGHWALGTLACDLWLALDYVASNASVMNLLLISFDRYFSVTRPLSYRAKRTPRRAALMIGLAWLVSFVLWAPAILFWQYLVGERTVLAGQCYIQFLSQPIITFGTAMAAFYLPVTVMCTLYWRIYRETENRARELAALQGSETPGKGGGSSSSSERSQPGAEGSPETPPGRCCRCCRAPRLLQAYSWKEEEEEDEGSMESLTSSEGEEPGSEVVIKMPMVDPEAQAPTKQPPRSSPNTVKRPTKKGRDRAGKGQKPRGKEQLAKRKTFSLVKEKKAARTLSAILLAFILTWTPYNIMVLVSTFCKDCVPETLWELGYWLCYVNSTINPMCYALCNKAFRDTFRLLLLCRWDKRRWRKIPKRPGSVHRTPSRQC
Chain of Gonadotropin-releasing hormone receptor (Homo sapiens) (P30968 whole entry, looked up): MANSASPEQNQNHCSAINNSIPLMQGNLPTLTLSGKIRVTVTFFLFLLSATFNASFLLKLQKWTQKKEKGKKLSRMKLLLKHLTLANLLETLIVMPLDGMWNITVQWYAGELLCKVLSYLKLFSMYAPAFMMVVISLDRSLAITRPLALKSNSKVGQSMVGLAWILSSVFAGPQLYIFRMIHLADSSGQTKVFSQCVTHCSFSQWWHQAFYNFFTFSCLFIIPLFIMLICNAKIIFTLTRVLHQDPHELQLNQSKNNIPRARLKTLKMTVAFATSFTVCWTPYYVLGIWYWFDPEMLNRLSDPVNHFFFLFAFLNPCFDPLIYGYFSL

`c1ccc2c(c1)[nH]c1cnccc12`: the Potency result in experiment [1], in experiment [2], in experiment [3], in experiment [4], in [5] and in experiment [6] was “inactive” each time. The Potency entry in [7], in [8], in experiment [9], in experiment [10], in experiment [11] and in experiment [12] was “inactive” in each case. Moreover, the Potency result in [13] and in experiment [14] was “inactive” throughout.

On to `CCOP(=S)(OCC)Oc1ncn(-c2ccccc2)n1`, for which the Potency result in experiment [1], in experiment [2], in experiment [3], in experiment [5], in experiment [6] and in experiment [7] was “inactive” in each case. For the same compound, the Potency entry in experiment [16], in experiment [17], in experiment [8], in experiment [9], in experiment [10] and in experiment [18] was “inactive” each time. In addition, the Potency entry in experiment [13] and in [14] was “inactive” throughout. Besides, in [15], the Potency was 2890 nM (active).

Turning to `Cc1ncc(C[n+]2csc(CCO)c2C)c(N)n1`, the Potency entry in [1], in experiment [2], in [3], in [15], in experiment [19] and in experiment [5] was “inactive” each time. In addition, the Potency result in [7], in experiment [16], in experiment [17], in experiment [8], in [9] and in [10] was “inactive” in each case. The Potency result in [11], in experiment [12], in experiment [18] and in experiment [13] was “inactive” throughout.

Consider `CO/N=C(\C(=O)OC)c1ccccc1CO/N=C(\C)c1cccc(C(F)(F)F)c1`, for which the Potency entry in [1], in [2], in [3], in [15], in experiment [19] and in [5] was “inactive” throughout. For the same compound, the Potency entry in [6], in [7], in experiment [17], in experiment [8], in [9] and in experiment [10] was “inactive” throughout. The Potency result in experiment [12] and in [14] was “inactive” throughout.

For the compound `CN(C)C(=S)[S-].CN(C)C(=S)[S-].[Cu+2]`, the Potency in experiment [1] is 297 nM (active). The activity change in experiment [2] is 5.57% [at 11.8 µM, stronger effect = higher value]. Besides, the activation in experiment [3] is 0.935% [at 15.8 µM]; in experiment [4] it was 0.103% [at 11.8 µM]; in experiment [8], 16.6% [at 15.9 µM]; in experiment [10], 0.767% [at 15.8 µM]. For the same compound, in experiment [5], the activity change, negative = cytotoxicity was -25.4% [at 13.5 µM]. Further, the activity, negative = inhibition in experiment [17] was 13.6% [at 12.7 µM]; in experiment [9] it was -2.33% [at 12.6 µM]. For the same compound, the activity change, negative = inhibition in experiment [12] is -106% [at 18.9 µM]; in [18], 0.898% [at 19 µM]; in [14], 2.62% [at 18.9 µM].

For `CC(=O)[O-].CC(=O)[O-].CC(=O)[O-].[Sb+3]`, the activity change, negative = cytotoxicity in [1] was 0.851% [at 3.27 µM]; in experiment [5], 0.868% [at 2.33 µM]; in experiment [6], -3.59% [at 2.33 µM]; in experiment [7] it was 11.8% [at 2.33 µM]. Moreover, in experiment [2], the activity change is 0.655% [at 2.04 µM, stronger effect = higher value]. In addition, the activation in experiment [3] was 14% [at 2.72 µM]; in [4], -0.454% [at 2.04 µM]; in [8] it was -0.125% [at 2.65 µM]; in experiment [10], -0.154% [at 2.72 µM]; in [11], -0.0591% [at 3.27 µM]; in experiment [13], 0.942% [at 3.27 µM]. The activity, negative = inhibition in [17] is 0.713% [at 2.12 µM]; in experiment [9], 9.52% [at 2.17 µM]. For the same compound, the figures for the activity change, negative = inhibition in experiment [12], in [18] and in experiment [14] were -4.85% [at 3.27 µM], -10.7% [at 3.27 µM] and -1.4% [at 3.28 µM], respectively.

For `CCCSP(=S)(OCC)Oc1ccc(SC)cc1` (stereo unspecified), the Potency entry in [1], in [2], in experiment [3], in [4], in experiment [6] and in experiment [7] was “inactive” in each case. Besides, the Potency result in [16], in experiment [17], in experiment [8], in experiment [10], in experiment [11] and in [12] was “inactive” each time. Moreover, the Potency result in experiment [18], in [13] and in experiment [14] was “inactive” in each case.

Regarding `O.O.O.O.O.O.O.O=S(=O)([O-])[O-].[Co+2]`, the Potency entry in [1], in experiment [2], in [3], in experiment [4], in experiment [5] and in experiment [7] was “inactive” each time. The Potency result in [8], in [9], in experiment [10], in experiment [11], in [12] and in experiment [18] was “inactive” each time. Further, the Potency result in experiment [13] and in experiment [14] was “inactive” in each case.
